Calls of active or inactive are those of the source. Unless noted, how the calls were made is not given here.
What was measured:
[1] = anti-His antibody binders, primary screen, artefact control for SMM control protein annotation, biochemical, small-molecule microarray, 635 nm fluorescence (AID 1128); conditions: anti-His Alexa647 antibody binding, higher = more signal;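 further: score merges feature fluorescence with signal-to-noise for each printed compound spot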
[2] = system: Human papillomavirus type 1a E7 protein (residues 1-88); assay: HPV1a E7 small-molecule binders, primary screen, biochemical, small-molecule microarray, residues 1-88, 635 nm (AID 1129); conditions: small-molecule microarray binding, fluorescence 635 nm; higher = more signal
[3] = biological target: Focal adhesion kinase 1 (Homo sapiens) (UniProt Q05397); assay: small-molecule microarray binders of FAK, primary screen, biochemical, 635/667 nm fluorescence, BSA, DTT (AID 1130); conditions: PTK2 binding, 635 nm fluorescence, higher = more signal;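 further: composite of spot emission at 667 nm and signal to noise over triplicate slides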
Focal adhesion kinase 1 (Homo sapiens), sequence (Q05397 whole entry, looked up): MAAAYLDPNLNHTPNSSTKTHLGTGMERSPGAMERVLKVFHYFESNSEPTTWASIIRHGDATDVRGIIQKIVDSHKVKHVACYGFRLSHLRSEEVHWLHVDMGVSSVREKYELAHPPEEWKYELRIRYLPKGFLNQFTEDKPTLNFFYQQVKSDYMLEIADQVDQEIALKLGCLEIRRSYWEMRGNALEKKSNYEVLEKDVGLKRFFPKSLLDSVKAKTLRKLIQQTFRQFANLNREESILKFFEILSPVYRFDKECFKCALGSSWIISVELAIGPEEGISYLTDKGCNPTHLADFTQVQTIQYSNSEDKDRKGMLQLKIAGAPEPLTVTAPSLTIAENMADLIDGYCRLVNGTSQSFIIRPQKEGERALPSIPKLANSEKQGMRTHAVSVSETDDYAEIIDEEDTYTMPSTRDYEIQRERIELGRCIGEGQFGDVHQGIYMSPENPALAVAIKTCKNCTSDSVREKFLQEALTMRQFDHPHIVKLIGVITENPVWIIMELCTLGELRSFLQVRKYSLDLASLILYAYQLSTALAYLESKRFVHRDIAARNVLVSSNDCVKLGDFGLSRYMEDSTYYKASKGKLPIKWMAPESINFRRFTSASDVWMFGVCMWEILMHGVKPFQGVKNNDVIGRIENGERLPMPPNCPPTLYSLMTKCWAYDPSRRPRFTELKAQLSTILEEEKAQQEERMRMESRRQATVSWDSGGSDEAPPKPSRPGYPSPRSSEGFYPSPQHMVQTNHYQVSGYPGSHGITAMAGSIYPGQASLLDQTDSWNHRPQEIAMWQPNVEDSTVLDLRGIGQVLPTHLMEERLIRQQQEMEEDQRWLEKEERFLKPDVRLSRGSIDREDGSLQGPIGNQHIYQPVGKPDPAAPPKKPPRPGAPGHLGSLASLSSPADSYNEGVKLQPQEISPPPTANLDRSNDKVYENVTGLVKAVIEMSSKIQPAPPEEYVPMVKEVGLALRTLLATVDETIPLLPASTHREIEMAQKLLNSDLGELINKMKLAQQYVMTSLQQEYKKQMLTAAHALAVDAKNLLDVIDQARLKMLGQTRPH

[4] = system: Fibrinogen (Alexa647-labelled); assay: fibrinogen binders on compound microarrays, profiling panel, artefact control for SMM control-protein annotation, biochemical, small-molecule microarray, 635/667 nm fluorescence (AID 1131); conditions: fibrinogen-A647 binding fluorescence, higher = more signal;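 further: z-score merges 667 nm fluorescence with per-spot signal-to-noise over triplicate slides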
[5] = biological target: Follistatin (Homo sapiens) (UniProt P19883); assay: follistatin binders on small-molecule microarrays, primary screen, biochemical, small-molecule microarray, 635/667 nm fluorescence (AID 1132); conditions: FST binding, 635 nm fluorescence, higher = more signal
Follistatin (Homo sapiens), sequence (P19883 whole entry, looked up): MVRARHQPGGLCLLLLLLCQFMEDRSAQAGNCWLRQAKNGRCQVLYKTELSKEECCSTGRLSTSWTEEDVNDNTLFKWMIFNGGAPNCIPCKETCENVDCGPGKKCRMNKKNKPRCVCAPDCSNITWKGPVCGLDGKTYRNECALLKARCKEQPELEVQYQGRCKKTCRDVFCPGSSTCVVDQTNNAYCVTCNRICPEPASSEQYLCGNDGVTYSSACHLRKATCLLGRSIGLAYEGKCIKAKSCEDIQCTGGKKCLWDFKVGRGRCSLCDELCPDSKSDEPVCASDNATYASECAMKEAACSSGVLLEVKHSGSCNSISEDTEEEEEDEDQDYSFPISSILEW

[6] = biological target: Fibroblast growth factor 2 (Homo sapiens) (UniProt P09038); assay: FGF2 binders on small-molecule microarrays, primary screen, biochemical, small-molecule microarray, 635/667 nm fluorescence (AID 1133); conditions: small-molecule microarray binding, FGF2, fluorescence 635/667; higher = more signal
Fibroblast growth factor 2 (Homo sapiens), sequence (P09038 whole entry, looked up): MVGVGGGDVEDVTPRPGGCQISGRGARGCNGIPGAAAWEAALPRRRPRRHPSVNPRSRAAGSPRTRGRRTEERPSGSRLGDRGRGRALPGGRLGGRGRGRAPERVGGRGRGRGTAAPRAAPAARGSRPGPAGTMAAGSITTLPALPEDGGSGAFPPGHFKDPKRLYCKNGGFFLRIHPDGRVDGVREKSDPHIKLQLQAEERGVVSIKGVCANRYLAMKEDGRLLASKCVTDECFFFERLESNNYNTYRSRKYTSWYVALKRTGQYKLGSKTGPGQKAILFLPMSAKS

[7] = mitochondrial membrane potential change in A549 cells, profiling panel, cell-based, JC-1 fluorescence, basal, 24 h, 100 nL (AID 1138); conditions: higher = more signal;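 further: A549 lung adenocarcinoma cells under basal conditions with no added stimulus; test concentration not given here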
Lefty1 = Lefty1 binders on small-molecule microarrays, primary screen, biochemical, small-molecule microarray, 635/667 nm fluorescence (AID 1139); conditions: small-molecule microarray binding, fluorescence 635/667; higher = more signal
[8] = system: wheat germ agglutinin (Triticum aestivum), Alexa647-labelled; assay: wheat germ agglutinin binders on compound microarrays, profiling panel, artefact control for SMM control-protein annotation, biochemical, small-molecule microarray, 635/667 nm fluorescence (AID 1140); conditions: WGA-A647 binding, 635 nm fluorescence, higher = more signal;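 further: score merges 667 nm feature emission with signal to noise over triplicate slides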
[9] = biological target: Luciferin 4-monooxygenase (Photinus pyralis) (UniProt P08659); assay: firefly luciferase enzyme inhibitors, primary screen, biochemical, luminescence, purified enzyme, 2006 set (AID 1141); conditions: SteadyGlo luminescence, 30 min, higher = more signal, called active from +8 up or from −8 down;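 further: cell-free assay with purified firefly luciferase at 100 ng per well in PBS; test concentration not given here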
Luciferin 4-monooxygenase (Photinus pyralis), sequence (P08659 whole entry, looked up): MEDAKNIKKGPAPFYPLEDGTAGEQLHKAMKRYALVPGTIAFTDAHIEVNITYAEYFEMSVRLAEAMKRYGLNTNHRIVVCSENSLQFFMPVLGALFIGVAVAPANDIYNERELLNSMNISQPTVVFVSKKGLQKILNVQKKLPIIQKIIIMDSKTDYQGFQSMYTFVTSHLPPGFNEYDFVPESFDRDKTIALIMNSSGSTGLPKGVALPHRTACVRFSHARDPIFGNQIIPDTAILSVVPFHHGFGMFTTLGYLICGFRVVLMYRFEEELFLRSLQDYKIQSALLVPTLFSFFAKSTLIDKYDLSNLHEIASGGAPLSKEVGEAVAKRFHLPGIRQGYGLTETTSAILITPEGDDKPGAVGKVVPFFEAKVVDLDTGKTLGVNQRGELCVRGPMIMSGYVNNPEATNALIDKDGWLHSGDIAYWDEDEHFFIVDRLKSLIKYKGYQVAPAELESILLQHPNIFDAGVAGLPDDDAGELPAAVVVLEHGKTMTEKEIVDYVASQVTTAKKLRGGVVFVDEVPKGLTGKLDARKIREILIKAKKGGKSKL

[10] = system: Wnt5a (protein binding on small-molecule microarray); assay: Wnt5a binders on small-molecule microarray, primary screen, biophysical, 635/667 nm fluorescence (AID 1142); conditions: 635 nm fluorescence, higher = more signal;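 further: fluorescence read at 667 nm with signal to noise per printed feature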
[11] = cell viability in Huh7 cells, primary screen, cytotoxicity control for HCV replication inhibitor project, CellTiter-Glo luminescence, basal, 48 h (AID 1143); conditions: Huh7 HCV replicon, higher = more signal, called active from +8 up or from −8 down;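 further: Huh7 hepatoma cells carrying a hepatitis C replication reporter with no stimulus; test concentration not given here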
[12] = P. aeruginosa biofilm formation inhibitors, primary screen, PAO1 strain, BacTiter-Glo luminescence, LB-PBS (AID 1144); conditions: 12 h, higher = more signal
[13] = CREB reporter modulators without forskolin, primary screen, cell-based, PC12, CRE-LacZ reporter, unstimulated (AID 1145); conditions: no forskolin, luminescence, 4.5 h, higher = more signal, called active from +8 up or from −8 down
[14] = CREB reporter modulators under forskolin, primary screen, cell-based, PC12, CRE-LacZ reporter, forskolin-stimulated (AID 1146); conditions: luminescence, 4.5 h, higher = more signal, called active from +8 up or from −8 down;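 further: PC12 cells with 6xCRE LacZ reporter stimulated by forskolin 10 µM; beta-galactosidase reporter signal reflecting CREB driven transcription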
[15] = biological target: Streptavidin (Streptomyces avidinii) (UniProt P22629); assay: streptavidin binders on small-molecule microarray, primary screen, artefact control for SMM compound annotation, biophysical, 635/667 nm fluorescence (AID 1147); conditions: streptavidin binding, higher = more signal;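 further: signal reflects streptavidin binding to arrayed compounds as a control protein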
Streptavidin (Streptomyces avidinii), sequence (P22629 whole entry, looked up): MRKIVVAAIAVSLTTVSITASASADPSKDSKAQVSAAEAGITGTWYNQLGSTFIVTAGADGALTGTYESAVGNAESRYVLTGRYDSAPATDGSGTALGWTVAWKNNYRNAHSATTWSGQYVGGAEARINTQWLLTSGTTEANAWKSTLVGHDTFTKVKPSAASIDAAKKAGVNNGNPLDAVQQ

[16] = small-molecule binders of probe aInhba, primary screen, biochemical, small-molecule microarray, 635/667 nm fluorescence (AID 1148); conditions: higher = more signal;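 further: score merges 667nm spot fluorescence with signal-to-noise for antibody binding to printed compounds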
Torsin-1A (Homo sapiens) [17] = biological target: Torsin-1A (Homo sapiens) (UniProt O14656); assay: torsin A binders from cell lysate, primary screen, small-molecule microarray, wild-type, 635/667 nm (AID 1149); conditions: COS7 hTOR1A-WT lysate, 635 nm fluorescence, higher = more signal
Torsin-1A (Homo sapiens), sequence (O14656 whole entry, looked up): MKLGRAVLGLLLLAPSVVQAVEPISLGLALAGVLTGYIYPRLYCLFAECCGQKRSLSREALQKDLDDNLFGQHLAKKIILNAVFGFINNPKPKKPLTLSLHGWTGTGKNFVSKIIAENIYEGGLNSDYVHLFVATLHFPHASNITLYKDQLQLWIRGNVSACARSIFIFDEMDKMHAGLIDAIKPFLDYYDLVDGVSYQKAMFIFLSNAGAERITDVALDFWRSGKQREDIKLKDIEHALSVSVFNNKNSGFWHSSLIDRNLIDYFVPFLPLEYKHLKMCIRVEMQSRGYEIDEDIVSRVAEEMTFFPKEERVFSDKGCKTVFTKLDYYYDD

Torsin-1A (Homo sapiens) [18] = biological target: Torsin-1A (Homo sapiens) (UniProt O14656); assay: small-molecule binders of mutant TOR1A in lysate, primary screen, cell lysate, small-molecule microarray, COS7 lysate, 635/667 nm fluorescence (AID 1150); conditions: COS7 hTOR1A mutant lysate, 635 nm fluorescence, higher = more signal;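 further: score pools 667 nm emission and signal to noise measuring lysate protein binding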
[19] = system: Sonic hedgehog protein (Shh); assay: small-molecule binders of Shh protein, primary screen, biochemical, small-molecule microarray, 635/667 nm fluorescence (AID 1151); conditions: small-molecule microarray binding, 635 nm fluorescence; higher = more signal;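 further: Shh protein binding to compounds spotted on small-molecule microarray slides; score combines spot fluorescence intensity with signal-to-noise across triplicate slides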

Structure (SMILES) | composite z-score [1] | composite z-score [2] | composite z-score [3] | composite z-score [4] | composite z-score [5] | composite z-score [6] | z-score [7] | composite z-score (Lefty1) | composite z-score [8] | z-score [9] | composite z-score [10] | z-score [11] | z-score [12] | z-score [13] | z-score [14] | composite z-score [15] | composite z-score [16] | composite z-score (Torsin-1A (Homo sapiens) [17]) | composite z-score (Torsin-1A (Homo sapiens) [18]) | composite z-score [19]
COC(=O)[C@@]1(Cc2ccccc2)[C@H]2c3cc(C(=O)N(C)C)n(Cc4cc(F)c(F)c(F)c4)c3C[C@H]2CN1C(=O)c1ccccc1 | 2.19 | 1.22 | 0.692 | 0.832 | 0.83 | -0.311 | -0.322 | -0.807 | 0.418 | 1.78 (inactive) | 0.312 | -3.19 (inactive) | 0.301 (inactive) | 0.0109 (inactive) | -0.214 (inactive) | 0.773 | 0.681 | 0.0663 | 0.12 | -0.578
COCCOC(=O)N1C(=O)[C@@]2(c3cc(C#CC4=CCCCC4)ccc31)[C@H](c1ccc(OCCO)cc1)N1[C@H](c3ccccc3)[C@H](c3ccccc3)OC(=O)[C@H]1[C@@H]2C(=O)Nc1nc2ccccc2s1 | 0.317 | 1.18 | 0.358 | 0.929 | 1.19 | 0.571 | -2.19 | 0.982 | 0.53 | -2.79 (inactive) | 0.329 | -3.52 (inactive) | -2.45 (inactive) | -1.16 (inactive) | -0.482 (inactive) | 1.27 | -0.0178 | -0.0779 | 0.394 | 0.911
CCCNC(=O)[C@@]1(C)c2ccccc2C(=O)N(Cc2ccc(OC(F)(F)F)cc2)[C@H]1c1ccc(CO)cc1 | -0.607 | 1.11 | 0.275 | 0.264 | 0.778 | 0.557 | 1.07 | -0.526 | 0.419 | -0.166 (inactive) | -0.0508 | -2.65 (inactive) | 0.28 (inactive) | -0.0259 (inactive) | -0.326 (inactive) | -0.456 | 0.249 | 0.243 | 0.6 | 0.628
C=CCC(OC(C)=O)[C@@H]1[C@@H](N(Cc2cc3ccccc3o2)C(=O)c2ccc(-c3ccccc3)cc2)c2cc(OCCCO)ccc2N1C(=O)Cc1ccc2ccccc2c1 (stereo not given in full) | 0.708 | -0.321 | -0.0252 | 0.186 | 0.386 | -0.0741 | 1.33 | -0.0934 | 0.34 | -0.729 (inactive) | -0.172 | 0.0758 (inactive) | 0.19 (inactive) | 1.85 (inactive) | 0.874 (inactive) | 0.0693 | 0.0963 | -0.635 | -0.0864 | -0.076
C[C@]1(C(=O)NCC(F)(F)F)c2ccccc2C(=O)N(Cc2cc(F)cc(C(F)(F)F)c2)[C@H]1c1ccc(CO)cc1 | -0.99 | 0.105 | -0.0984 | 0.0953 | 1.24 | 0.261 | -1.8 | -0.273 | -0.0396 | 0.408 (inactive) | 0.0343 | -4.86 (inactive) | -0.704 (inactive) | 0.324 (inactive) | 0.486 (inactive) | -0.388 | -0.128 | 0.135 | 0.527 | 0.394

Source: PubChem BioAssay
